Data as given in PubChem BioAssay (NCATS).
Results filed as inconclusive are left out. Calls of active or inactive are those of the source. The call rests on the fitted dose curve; in most records, active means well fitted inhibition curve with a large enough effect; inconclusive means small, poorly fitted or top-dose-only effect; inactive means flat fitted curve, though single readings scatter.

Tested on: HaCat
Assay: Cytotoxic Profiling of Annotated Libraries Using Quantitative High-Throughput Screening (AID 1296008); further: nearly all actives have a fitted effect of over 60% in size
Settings: Five cell lines viability, CellTiter-Glo ATP luminescence, 48-72 h; max response: hits give low values
Summary of the method: (§1)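 Cells exposed to compounds for 48 or 72 hr at 37 degrees Celsius. Viability read as ATP-coupled luminescence with CellTiter-Glo after 10 min at room temperature.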
On the % scale 0 is the no-effect control and ±100 the full control effect; potency means the concentration at half of the fitted maximal effect.

Compound | outcome | max response
CC(=O)OC(C)(C)/C=C/C(=O)C(C)(O)C1C(O)CC2(C)C3CC=C(C(C)(C)C(=O)O)C(CC(=O)O)C3(C)C(=O)CC12C (configuration not stated) | inactive | –
Cc1cccc(-c2[nH]ncc2-c2ccnc3ccccc23)n1 | inactive | –
Cc1[nH]c(/C=C2\C(=O)Nc3ccc(S(=O)(=O)N(C)c4cccc(Cl)c4)cc32)c(C)c1C(=O)N1CCN(C)CC1 | inactive | –
N#Cc1ccc(O[C@@H]2c3ccccc3C[C@H]2N2CCC[C@@H](N)C2)c(Cl)c1 | inactive | –
O=S(=O)(Nc1cc(Cl)c(Oc2cnc3ccccc3c2)c(Cl)c1)c1ccc(Cl)cc1Cl | inactive | –
Cc1cc2c(F)c(Oc3ncnn4cc(OCC(C)OC(=O)C(C)N)c(C)c34)ccc2[nH]1 (configuration not stated) | inactive | –
COc1cc(C[C@H]2C(=O)OC[C@@H]2Cc2ccc(OC)c(OC)c2)ccc1O | inactive | –
CC(=O)C1=C(O)C=C2Oc3c(C(C)=O)c(O)c(C)c(O)c3[C@]2(C)C1=O | inactive | –
O=C1NC(=O)C(c2cnc3ccccn23)=C1c1cn2c3c(cc(F)cc13)CN(C(=O)N1CCCCC1)CC2 | inactive | –
CCn1c(N)c(C(=O)NC)c(=O)c2ccc(C#CC(C)(O)COC)nc21 (configuration not stated) | – | -27.4% (inactive)

Tested on: NIH3T3
Assay: as above
Settings: Five cell lines viability, CellTiter-Glo ATP luminescence, 48-72 h; max response: hits give low values
Summary of the method: as §1

Compound | Potency | max response | outcome
Cc1cc(C(=O)Nc2cc(Nc3ccc4c(/C=C/c5ccccn5)n[nH]c4c3)ccc2F)n(C)n1 | 0.731 µM (active) | – | –
CC1CCC/C=C/C(=O)c2c(O)cc(O)cc2CC(=O)O1 (configuration not stated) | 14.6 µM (active) | – | –
Nc1ncnc2c1nc(Cl)n2C1OC2COP(=O)(O)OC2C1O (configuration not stated) | 5.8 µM (active) | – | –
C=C1C(=O)O[C@@H]2[C@H]1CC(=O)[C@H](C)[C@@](O)(C(=O)/C=C/C)[C@H]2OC(=O)C(C)CC (some centres not stated) | 4.04 µM (active) | – | –
CN1CCN(C2CCN(C(=O)Nc3cc(Oc4ccc(NC(=O)C5(C(=O)Nc6ccc(F)cc6)CC5)c(F)c4)ccn3)CC2)CC1 | 2.59 µM (active) | – | –
O=C(NO)c1cnc(N2CCN(S(=O)(=O)c3ccc4ccccc4c3)CC2)nc1 | 2.24 µM (active) | – | –
C=C1CC2OC(=O)C(=C)C2C(OC(=O)/C(C)=C\C)CC2(C)OC1=CC2=O (configuration not stated) | 12.8 µM (active) | – | –
Cc1cc(Nc2nc(-c3ccccc3)nc3ccccc23)n[nH]1 | 9.2 µM (active) | – | –
COc1cc(C(N)=O)nc(-c2ccccn2)c1O | – | -4.41% (inactive) | –
C#CC(=O)N(c1ccc(OC)cc1OC)C(C(=O)NCC(=O)OCC)c1cccs1 (configuration not stated) | 0.164 µM (active) | – | –
CC(=O)OC(C)(C)/C=C/C(=O)C(C)(O)C1C(O)CC2(C)C3CC=C(C(C)(C)C(=O)O)C(CC(=O)O)C3(C)C(=O)CC12C (configuration not stated) | – | – | inactive
Cc1noc(-c2ccc(-c3ccc(CC(=O)O)cc3)cc2)c1NC(=O)O[C@H](C)c1ccccc1Cl | 7.31 µM (active) | – | –
c1ccc(-c2ccc(CNc3nc(-c4ccccn4)nnc3-c3ccccc3)cc2)cc1 | 3.66 µM (active) | – | –
Cn1nc(-c2ccc(C(F)(F)F)cc2)nc2c(=O)n(C)c(=O)nc1-2 | 1.3 µM (active) | – | –
CNC(=O)[C@@H](c1ccccc1)N1CCc2cc(OC)c(OC)cc2[C@@H]1CCc1ccc(C(F)(F)F)cc1 | – | -22.6% (inactive) | –
O=C(Nc1cccnn1)N1CCN(c2nccc(-c3ccc(F)c(F)c3)n2)CC1 | – | -4.62% (inactive) | –

Compound | Potency | max response | outcome
C=C1C(=O)O[C@@H]2C(OC(=O)/C(C)=C\C)/C(C)=C\C(=O)/C=C(\C)C[C@H](O)[C@@H]12 (some centres not stated) | 9.04 µM (active) | – | –
Cc1[nH]c2ccc(F)cc2c1-c1nc2c3cccnc3c3ncccc3c2[nH]1 | 14.6 µM (active) | – | –
COC1CC(O[C@H]2CC[C@]3(C)C4CC[C@@]5(C)C(=O)[C@]4(CC[C@@H]3C2)CC[C@@H]5C2=CC(=O)OC2)OC(C)C1OC1OC(COC2OC(CO)C(O)C(O)C2O)C(O)C(O)C1O (some centres not stated) | – | – | inactive
C[C@H](Nc1ncnc2nc[nH]c12)c1cc2cccc(Cl)c2c(=O)n1-c1ccccc1 | 4.61 µM (active) | – | –
CC(C)(O)/C=C/C(=O)[C@](C)(O)[C@H]1[C@H](O)C[C@@]2(C)[C@@H]3CC=C4[C@@H](C[C@H](O[C@@H]5O[C@H](CO)[C@@H](O)[C@H](O)[C@H]5O)C(=O)C4(C)C)[C@]3(C)C(=O)C[C@]12C | – | – | inactive
CCOc1cc(C(C)(C)C)ccc1C1=N[C@@](C)(c2ccc(Cl)cc2)[C@@](C)(c2ccc(Cl)cc2)N1C(=O)N1CCN(CC(=O)N2CCOCC2)CC1 | 10.1 µM (active) | – | –
C=CC(=O)Nc1cccc(Nc2nc(Nc3ccc(OCCOC)cc3)ncc2F)c1 | 5.8 µM (active) | – | –
COc1cc(C[C@H]2C(=O)OC[C@@H]2Cc2ccc(OC)c(OC)c2)ccc1O | – | -24.5% (inactive) | –
Cc1cc2c(cc1N1C(=O)c3cccc4c(CCCO)ccc(c34)C1=O)n(C)c(=O)n2C | 1.53 µM (active) | – | –
CC(=O)C1=C(O)C=C2Oc3c(C(C)=O)c(O)c(C)c(O)c3[C@]2(C)C1=O | – | – | inactive
C=C(C)C(=O)O[C@H]1[C@H]2C(=C)C(=O)O[C@@H]2C[C@@H](C)[C@@H]2O[C@@H]2C(=O)[C@](C)(O)[C@@H]1OC(=O)C(=C)C | 3.55 µM (active) | – | –
Cc1nc(C#Cc2ccnc(Cl)c2)c(C)n1-c1ccc(F)cc1 | – | -10.7% (inactive) | –
C=C1C(=O)O[C@H]2C3=C(C)CCC[C@]3(C)C(=O)C[C@@H]12 | 16.4 µM (active) | – | –
COC(=O)C1=COC(O[C@@H]2O[C@H](CO[C@@H]3O[C@H](COC(=O)/C=C\c4ccc(O)cc4)[C@@H](O)[C@H](O)[C@H]3O)[C@@H](O)[C@H](O)[C@H]2O)C2C(CO)=CCC12 (some centres not stated) | – | -28.7% (inactive) | –
CC1CCCC[C@H]2C(=O)C=C[C@H](O)[C@@H]2CC(=O)O1 (some centres not stated) | 18.4 µM (active) | – | –
COC1CC(O[C@H]2CC[C@]3(C)C4CC[C@]5(C)C(C6=CC(=O)OC6)=CCC56OC46CC[C@@H]3C2)OC(C)C1O[C@@H]1O[C@H](CO[C@@H]2O[C@H](CO)[C@@H](O)[C@H](O)[C@H]2O)[C@@H](O)[C@H](O)[C@H]1O (some centres not stated) | – | – | inactive
